Gal4-VP16 FLuc: VP16 counterscreen qHTS for inhibitors of ROR gamma transcriptional activity; AID 2546, 2010; Potency, µM (titrated, usually from 53.6 µM), hits mostly inhibitors; actives 3.5% (n = 310,000); Drosophila S2 Gal4-VP16 UAS-luciferase, luminescence, 20 h;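 also: Gal4-VP16 expression switched on by copper sulfate through the metallothionein promoter; nearly all actives have a fitted effect of over 50% in size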
SW480 rereplic: A quantitative high throughput screen for small molecules that induce DNA re-replication in SW480 colon adenocarcinoma cells. SW480 DNA re-replication, Hoechst DNA content imaging, 48 h. Potency, µM (highest dose often 46.1 µM), most hits filed as activators. actives 1.8% (n = 340,000). AID 624297, 2012; also: nearly all actives have a fitted effect of over 55% in size
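Image-based DNA-content assay: after two days of treatment, nuclei were labelled with the DNA dye Hoechst and imaged, and hits were compounds raising the count of nuclei showing high fluorescence intensity.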
RORgamma inh: qHTS for inhibitors of ROR gamma transcriptional activity | AID 2551, 2010 | Potency, µM (titrated, usually from 53.6 µM), most hits filed as inhibitors | actives 5.4% (n = 310,000) | Drosophila S2 Gal4-RORgamma UAS-luciferase reporter, 20 h; also: nearly all actives have a fitted effect of over 60% in size
Target sequence (P51450 whole entry, looked up, the tested form may be a part): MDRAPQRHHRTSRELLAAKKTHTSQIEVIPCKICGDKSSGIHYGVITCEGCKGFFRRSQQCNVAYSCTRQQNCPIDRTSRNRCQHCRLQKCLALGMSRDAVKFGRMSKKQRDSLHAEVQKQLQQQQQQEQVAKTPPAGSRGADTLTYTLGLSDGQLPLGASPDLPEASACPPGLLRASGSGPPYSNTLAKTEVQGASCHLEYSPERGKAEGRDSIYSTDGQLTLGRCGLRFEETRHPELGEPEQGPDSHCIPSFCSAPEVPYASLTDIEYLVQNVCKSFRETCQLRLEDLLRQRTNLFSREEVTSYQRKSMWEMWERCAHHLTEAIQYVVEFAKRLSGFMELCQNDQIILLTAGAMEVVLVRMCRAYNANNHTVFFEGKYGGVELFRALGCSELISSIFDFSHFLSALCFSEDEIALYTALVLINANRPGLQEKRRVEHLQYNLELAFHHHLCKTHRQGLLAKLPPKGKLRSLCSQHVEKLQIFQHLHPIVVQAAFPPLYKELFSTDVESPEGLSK
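Luciferase reporter read in Schneider cells carrying Gal4-RORγ (mouse) and UAS-Photinus luciferase; cells given compound 1 h before 700 uM copper sulfate induction, then incubated 20 h at ambient temperature.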
KB-3-1 cytotox: qHTS assay for MDR1-selective chemotherapeutics: Primary screen using the parental adenocarcinoma cell KB-3-1; KB-3-1 viability, CellTiter-Glo ATP luminescence, 72 h; actives 1.4% (n = 400,000); Potency, µM (top dose mostly 46.1 µM), actives largely listed as cytotoxic; also: nearly all actives have a fitted effect of over 60% in size
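Cytotoxicity in the drug-sensitive parental line KB-3-1 was scored as loss of CellTiter-Glo luminescence following 72 h incubation with compound. Values come from curve fitting of normalized concentration-response data.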
MCF10A rereplic: A quantitative high throughput screen for small molecules that induce DNA re-replication in MCF 10a normal breast cells; MCF 10A DNA re-replication, Hoechst nuclear intensity, 48 h; Potency, µM (titrated, usually from 46.1 µM), hits mostly activators; actives 2.9% (n = 350,000); AID 624296, 2012; also: nearly all actives have a fitted effect of over 50% in size
KB-V1 cytotox: qHTS assay for MDR1-selective chemotherapeutics: Primary screen using the drug-selected MDR subline cells KB-V1. AID 1347076, 2019. Potency, µM (doses to about 46.1 µM), actives largely listed as cytotoxic. actives 3.4% (n = 400,000). KB-V1 MDR cells viability, CellTiter-Glo, 72 h; also: nearly all actives have a fitted effect of over 60% in size
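KB-V1 MDR subline cells in DMEM (phenol-red free, 10% FBS) exposed to compounds in qHTS concentration series for 72 h at 37 degrees C. Viability read by CellTiter-Glo luminescence; concentration-effect curves fitted after normalization and correction.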
Hits are given with their value; [ ] = remark or other dose. In the library only some 10% were active in any assay of this set; here they are far more common. Calls follow the shape of the dose curve; as a rule, active = well fitted curve in the direction sought with a large enough effect; inconclusive = small, poorly fitted or top-dose-only effect, or another doubt; inactive = no such curve, though single readings can be large; an effect the other way counts as inactive or inconclusive.

COc1ccccc1NC(=O)c1cc2cc(Br)ccc2cc1O was read as Gal4-VP16 FLuc 8.9µM, SW480 rereplic inactive, RORgamma inh inconclusive, KB-3-1 cytotox 18µM, MCF10A rereplic inconclusive and KB-V1 cytotox inconclusive.
O=C(C1CCN(S(=O)(=O)Cc2ccccc2)CC1)N1CCN(c2ccccc2F)CC1 was read as KB-3-1 cytotox inactive and KB-V1 cytotox inactive.
Screening Cc1cc(=O)[nH]c(SCC(=O)C23CC4CC(CC(C4)C2)C3)c1C#N returned Gal4-VP16 FLuc inconclusive, SW480 rereplic inconclusive, RORgamma inh inconclusive, KB-3-1 cytotox inconclusive, MCF10A rereplic inconclusive and KB-V1 cytotox 6.5µM.
O=C(NC(=S)NCCc1ccccc1)C1CCCCC1 was read as Gal4-VP16 FLuc 3.98µM, SW480 rereplic inactive, RORgamma inh 2.82µM, KB-3-1 cytotox inactive, MCF10A rereplic inconclusive and KB-V1 cytotox inconclusive.
`COC(=O)/C(N=Nc1cccc(C(F)(F)F)c1)=C(\C)O` gave Gal4-VP16 FLuc inactive, SW480 rereplic inactive, RORgamma inh inactive, KB-3-1 cytotox inconclusive, MCF10A rereplic inactive and KB-V1 cytotox 5.8µM.
Screening CCOc1cc(C(=O)Nc2cc(C)on2)cc(OCC)c1OCC returned Gal4-VP16 FLuc inactive, SW480 rereplic inactive, RORgamma inh 2.24µM, KB-3-1 cytotox inactive, MCF10A rereplic inactive and KB-V1 cytotox inactive.
`CCC(C(=O)O)n1ccc2cc(S(=O)(=O)N3CCCCC3)ccc21` (stereo unspecified) gave KB-3-1 cytotox inactive and KB-V1 cytotox inconclusive.
`COC(=O)[C@@]1(Cc2ccccc2)[C@H]2c3cc(C(=O)N(C)C)n(Cc4ccc(OC)c(OC)c4)c3C[C@H]2CN1C(=O)c1ccccc1` gave Gal4-VP16 FLuc inactive and RORgamma inh inactive.
Screening Cc1n[nH]c(=O)nc1N/N=C/c1ccc(O)c([N+](=O)[O-])c1 returned Gal4-VP16 FLuc inconclusive, RORgamma inh 11µM, KB-3-1 cytotox inactive, MCF10A rereplic inconclusive and KB-V1 cytotox inactive.
For CCN1Cc2c(/C=C/c3ccccc3)nc3ccc(OC)cc3c2N(c2cccc(Cl)c2)C1 the results were Gal4-VP16 FLuc inactive, SW480 rereplic inactive, RORgamma inh inactive, KB-3-1 cytotox inconclusive, MCF10A rereplic 25.9µM and KB-V1 cytotox inactive.
For CCOc1cc(CNc2ccc(O)cc2)cc(Br)c1OCc1ccccc1F the results were Gal4-VP16 FLuc inactive, SW480 rereplic inconclusive, RORgamma inh inconclusive, KB-3-1 cytotox inactive, MCF10A rereplic inconclusive and KB-V1 cytotox inactive.
COc1ccc(NC(=S)NC(=O)c2ccccc2Cl)cc1 was read as Gal4-VP16 FLuc inconclusive, SW480 rereplic inactive, RORgamma inh 6.31µM, KB-3-1 cytotox inactive, MCF10A rereplic inactive and KB-V1 cytotox inactive.
O=C(Nc1ccc2c(c1)CCO2)Nc1nnc([C@H]2C[C@H](O)[C@@H](CO)O2)s1 was read as KB-3-1 cytotox inactive and KB-V1 cytotox inactive.
Cc1cccnc1NC(=S)NC(=O)c1cncc(Br)c1 was read as Gal4-VP16 FLuc inconclusive, SW480 rereplic inconclusive, RORgamma inh 5.01µM, KB-3-1 cytotox inactive, MCF10A rereplic inactive and KB-V1 cytotox inactive.
For CS(=O)(=O)c1ccc(Cn2c3c(c4cc(F)cc(F)c42)CCC[C@H]3CC(=O)O)cc1 the results were Gal4-VP16 FLuc inconclusive and RORgamma inh inactive.
Screening COC(=O)C1=CN(Cc2cccs2)C=C(C(=O)OC)C1c1cccc(Cl)c1 returned Gal4-VP16 FLuc inactive, SW480 rereplic inconclusive, RORgamma inh inconclusive, KB-3-1 cytotox inactive, MCF10A rereplic 7.3µM and KB-V1 cytotox inconclusive.
`COC(=O)CNC(=O)CSc1nc2c(sc(=S)n2-c2ccccc2)c(=O)[nH]1` gave Gal4-VP16 FLuc inactive, SW480 rereplic inconclusive, RORgamma inh inactive, KB-3-1 cytotox inactive, MCF10A rereplic inactive and KB-V1 cytotox inactive.
Screening Cc1ccccc1C(=O)NC(C(=O)Nc1nc2c(s1)CCCC2)C(C)C (stereo unspecified) returned Gal4-VP16 FLuc 20µM, SW480 rereplic inactive, RORgamma inh inconclusive, KB-3-1 cytotox inactive, MCF10A rereplic inconclusive and KB-V1 cytotox inactive.
O=C(Cc1ccccc1)N/N=C/c1cc(Br)cs1 was read as Gal4-VP16 FLuc inactive, SW480 rereplic inactive, RORgamma inh inactive, KB-3-1 cytotox inactive, MCF10A rereplic inactive and KB-V1 cytotox inactive.
Cc1ccc(Cn2c(=N)c(C(=O)NC3CCCCC3)cc3c(=O)n4ccccc4nc32)cc1 was read as Gal4-VP16 FLuc inactive, SW480 rereplic 2.3µM, RORgamma inh inactive, KB-3-1 cytotox inactive, MCF10A rereplic 2.6µM and KB-V1 cytotox inactive.
`O=C(O)c1ccc(Nc2nc(-c3ccccc3)nc3ccccc23)cc1` gave Gal4-VP16 FLuc inactive, SW480 rereplic inactive, RORgamma inh inactive, KB-3-1 cytotox inactive, MCF10A rereplic inactive and KB-V1 cytotox inactive.
FC(F)(F)c1cccc(-c2ccc(/C=N/Nc3nncc(-c4ccccc4)n3)o2)c1 was read as Gal4-VP16 FLuc inactive, SW480 rereplic inactive, RORgamma inh inactive, KB-3-1 cytotox inactive, MCF10A rereplic inactive and KB-V1 cytotox inactive.
COc1cc(C(=O)COC(=O)c2cc([N+](=O)[O-])ccc2N2CCOCC2)ccc1OC(F)F was read as SW480 rereplic inactive, KB-3-1 cytotox 21µM, MCF10A rereplic inactive and KB-V1 cytotox inconclusive.
`O=C(NC(=S)Nc1ccccc1N1CCCC1)c1ccc(F)cc1` gave Gal4-VP16 FLuc inactive, SW480 rereplic inactive, RORgamma inh 1.6µM, KB-3-1 cytotox inactive, MCF10A rereplic inconclusive and KB-V1 cytotox inactive.
Screening O=C(Nc1nc2c(s1)CCCC2)c1cccc(S(=O)(=O)N2CCCc3ccccc32)c1 returned Gal4-VP16 FLuc 13µM, SW480 rereplic inactive, RORgamma inh 3.2µM, KB-3-1 cytotox inconclusive, MCF10A rereplic inactive and KB-V1 cytotox inactive.
Cn1c(=O)c2c(nc(CN3CCN(c4ccccc4F)CC3)n2Cc2ccc(F)cc2)n(C)c1=O was read as KB-3-1 cytotox inactive and KB-V1 cytotox inactive.
For COc1ccc(S(=O)(=O)N2CCN(c3nc(-c4cccs4)nc4ccccc34)CC2)cc1OC the results were KB-3-1 cytotox inconclusive and KB-V1 cytotox inactive.
O=[N+]([O-])c1ccc2c(c1)-c1ccccc1C2=NO was read as SW480 rereplic inactive, KB-3-1 cytotox inactive, MCF10A rereplic inactive and KB-V1 cytotox inconclusive.
Screening CCc1ccccc1NC(=O)CCc1c(C)nc2cc(-c3ccccc3)nn2c1C returned KB-3-1 cytotox inactive and KB-V1 cytotox inactive.
